# In PubChem BioAssay (Tox21):
# Values joined by “and” are separate entries in the source; they are usually repeats but may differ in a detail not shown here. Equal values may be shown once. Records with an inconclusive call do not appear. Entries that show only a call come without a potency. More than one record can exist for a structure, and the calls need not agree. Active and inactive are the calls of the source. Unless noted, calls come from the whole dose curve; as a rule, active = well fitted curve in the direction sought with a large enough effect in the repeat runs; inconclusive = weak or mixed curves; inactive = no such curve, though single readings can be large; an effect the other way counts as inactive or inconclusive.
# Legend:
# [1] = qHTS assay to identify small molecule agonists of the estrogen receptor alpha (ER-alpha) signaling pathway in the presence of an antagonist - cell viability counter screen (AID 1259386);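 note: cells exposed to compounds for 22 h at 37 °C before the viability read; nearly all actives have a fitted effect of over 30% in size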; note: potency is the fitted concentration of half-maximal effect
# Outline: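 Cells are starved of estrogens for 5 days in charcoal-stripped serum, seeded for 24hr and co-treated with ICI-182,780 (10.0nM final) and test compounds. After 22hr at 37C, viability is read as CellTiter-Fluor fluorescence.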
# [2] = biological target: Progesterone receptor (Homo sapiens) (UniProt P06401); assay: qHTS assay to identify small molecule agonists of the progesterone receptor (PR) signaling pathway (AID 1346784; calls by dose curve; note: nearly all actives have a fitted effect of over 30% in size; note: potency is the fitted concentration of half-maximal effect)
# Outline: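 PR-UAS-bla HEK 293T cells carrying a UAS-driven beta-lactamase reporter were seeded in medium with 2% charcoal-stripped FBS, preincubated 6 hr at 37C, then exposed to compounds in DMSO for 16 hr; agonism was read by LiveBLAzer B/G FRET fluorescence.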
# [3] = biological target: Progesterone receptor (Homo sapiens) (UniProt P06401); assay: qHTS assay to identify small molecule antagonists of the progesterone receptor (PR) signaling pathway (AID 1346795; active = well fitted inhibition curve with a large enough effect in the signal ratio in the repeat runs, not every such curve was filed as active; the % refers to the signal ratio)
# Outline: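 PR-UAS-bla HEK293T cells carrying a UAS-driven beta-lactamase reporter were plated in medium with 2% charcoal-stripped FBS and rested 6 hr at 37C. Compounds were added with 1 nM R5020 (final) for 16 hr, then FRET substrate loaded 2 hr at room temperature.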
# [4] = qHTS assay to identify small molecule antagonists of the TGF-beta/Smad signaling pathway - cell viability counter screen (AID 1346824); note: nearly all actives have a fitted effect of over 50% in size
# Outline: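 SBE-bla HEK 293T cells, incubated overnight, then compound plus 0.25 ng/mL TGF-beta1 (stock added) for 5 hr at 37 C. Viability was read in the same wells by CellTiter-Glo luminescence after 30 min at room temperature.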
# [5] = qHTS assay to identify small molecule agonists of the TGF-beta/Smad signaling pathway - cell viability counter screen (AID 1346829); note: top concentration of the series differs between compounds; nearly all actives have a fitted effect of over 45% in size
# Outline: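 SBE-bla HEK 293T cells plated overnight, compound exposure 5 hr at 37 C. Viability read in the same wells by CellTiter-Glo luminescence after 30 min at room temperature, following the beta-lactamase read.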
# [6] = Caspase-3/7 induction in CHO-K1 cells by small molecules, qHTS cell viability counter screen (AID 1346979); note: nearly all actives have a fitted effect of over 35% in size; note: potency is the fitted concentration of half-maximal effect
# Outline: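 Wild-type CHO-K1 cells were seeded at 1,500 per well, rested 5hr at 37 C, then exposed to compounds in DMSO. After 16hr, CellTiter-Fluor reagent was added and fluorescence read 1hr later as the viability measure.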
# [7] = Caspase-3/7 induction in CHO-K1 cells by small molecules, qHTS assay (AID 1346980); note: nearly all actives have a fitted effect of over 15% in size
# Outline: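 Wild-type CHO-K1 cells exposed to compounds for 17hr at 37 C, 5% CO2. Caspase-3/7 activity then measured by Caspase-Glo 3/7 luminescence after 30min at room temperature.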
# [8] = Caspase-3/7 induction in HepG2 cells by small molecules, qHTS cell viability counter screen (AID 1346981); note: series mostly up to about 92 µM; nearly all actives have a fitted effect of over 30% in size
# Outline: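 Steps: seed 2,000 HepG2 cells per well; incubate 5 hr at 37 C; pin-add compounds in DMSO; incubate 16 hr; add CellTiter-Fluor; after 1 hr at 37 C and 5% CO2, read fluorescence.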
# [9] = biological target: Nuclear receptor subfamily 1 group I member 2 (Homo sapiens) (UniProt O75469); assay: Human pregnane X receptor (PXR) small molecule agonists, qHTS assay (AID 1346982); note: nearly all actives have a fitted effect of over 35% in size; note: potency is the fitted concentration of half-maximal effect
# Outline: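 Agonist mode qHTS: PXR-Luc HepG2 cells plated 5 hr before DMSO-dissolved compounds were pinned in, cultured 24 hr at 37 C, 5% CO2; ONE-Glo luminescence readout.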
# [10] = biological target: Nuclear receptor subfamily 1 group I member 2 (Homo sapiens) (UniProt O75469); assay: CYP3A4 induction through human pregnane X receptor (PXR) by small molecules, qHTS assay (AID 1346984); note: nearly all actives have a fitted effect of over 40% in size
# Outline: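 Steps: seed DPX-2 cells, 5 hr at 37C; pin-transfer compounds; 24 hr at 37C; add Luciferin-IPA (3uM final), 3 hr at 37C; add One-Glo, 30 min RT; read luminescence.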
# [11] = biological target: Nuclear receptor subfamily 1 group I member 2 (Homo sapiens) (UniProt O75469); assay: Human pregnane X receptor (PXR) activation by small molecules, qHTS assay (AID 1346985); note: nearly all actives have a fitted effect of over 40% in size
# Outline: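 DPX-2 cells (HepG2 co-transfected with a PXR response element and a CYP3A4-promoter luciferase construct) were seeded at 2,000 per well, rested 5 hr at 37C, then exposed to DMSO-dissolved compounds for 24 hr. Activation was read as luciferase luminescence.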
# [12] = qHTS assay to identify small molecule agonists of the TGF-beta/Smad signaling pathway (AID 1346859; active = well fitted activation curve with a large enough effect in the signal ratio in the repeat runs, not every such curve was filed as active; the % refers to the signal ratio; note: series mostly up to about 77 µM)
# Outline: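 HEK 293T cells stably carrying a beta-lactamase reporter driven by the Smad binding element were seeded overnight, exposed to DMSO-dissolved compounds for 5 hr at 37 C, 5% CO2, then loaded with FRET substrate for 2 hr at room temperature.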
# [13] = biological target: Thyrotropin-releasing hormone receptor (Homo sapiens) (UniProt P34981); assay: qHTS assay to identify small molecule antagonists of the thyrotropin-releasing hormone receptor (TRHR) signaling pathway (AID 1346877; active = well fitted inhibition curve with a large enough effect in the repeat runs, not every such curve was filed as active; note: series mostly up to about 51 µM)
# Outline: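 Cells (TRHR-HEK293) are plated and kept 18 h at 37 °C/5% CO2. A calcium-sensitive dye is added for 2 h, compound follows for 5 min at room temperature, and TRH is then given at 1 nM final.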
# [14] = biological target: Thyrotropin-releasing hormone receptor (Homo sapiens) (UniProt P34981); assay: qHTS assay to identify small molecule agonists of the thyrotropin-releasing hormone receptor (TRHR) signaling pathway (AID 1346891; calls by dose curve; note: series mostly up to about 58 µM)
# Outline: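 TRHR-expressing HEK293 cells were plated 18 h at 37 °C/5% CO2, loaded with calcium dye 2 h at 37 °C, then given compound in DMSO; fluorescence was read kinetically for 3 min at 1 s intervals.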
# [15] = qHTS assay to identify small molecule antagonists of the progesterone receptor (PR) signaling pathway - cell viability counter screen (AID 1346798); note: series mostly up to about 92 µM; nearly all actives have a fitted effect of over 50% in size
# Outline: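 PR-UAS-bla HEK293T cells in medium with 2% charcoal-stripped FBS were treated with compounds plus R5020 for 16 hr at 37C. Cell viability was then read by CellTiter-Glo luminescence after 30 min at room temperature in the same wells.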
# [16] = Human pregnane X receptor (PXR) small molecule agonists, qHTS cell viability counter screen (AID 1346977); note: nearly all actives have a fitted effect of over 50% in size; note: potency is the fitted concentration of half-maximal effect
# Outline: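 PXR-Luc HepG2 cells in medium with 5% charcoal-stripped FBS were pre-incubated 5hr, then exposed to compounds for 24hr at 37C. Viability was read in the same wells by CellTiter-Fluor fluorescence, reagent added after 23hr with a 1hr incubation.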
# [17] = Caspase-3/7 induction in HepG2 cells by small molecules, qHTS assay (AID 1346978); note: nearly all actives have a fitted effect of over 15% in size
# Outline: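 Wild-type HepG2 cells, 2,000/well, settled 5 hr at 37 C and 5% CO2, then compound-treated for 17 hr; caspase-3/7 activity read by luminescent Caspase-Glo 3/7 after 30 min at room temperature.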
# [18] = biological target: Cytochrome P450 2D6 (Homo sapiens) (UniProt P10635); assay: Cytochrome P450 Family 2 Subfamily D Member 6 (CYP2D6) small molecule antagonists: luciferase reporter qHTS assay (AID 1671196); note: nearly all actives have a fitted effect of over 50% in size; note: potency is the fitted concentration of half-maximal effect
# Outline: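 P450-Glo format: CYP2D6 converts a proluciferin substrate to luciferin in an NADPH-driven reaction lasting 1 h at room temperature. Light output, proportional to CYP2D6 activity, reflects interference by test chemicals.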
# [19] = qHTS assay to identify small molecule agonists of the progesterone receptor (PR) signaling pathway - cell viability counter screen (AID 1346799; calls by dose curve; note: nearly all actives have a fitted effect of over 45% in size; note: potency is the fitted concentration of half-maximal effect)
# Outline: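 PR-UAS-bla HEK293T cells, 3,000 per well in medium with 2% charcoal-stripped FBS, were preincubated 6 hr at 37C, then exposed to compounds for 16 hr; viability was read as CellTiter-Glo luminescence after 30 min at room temperature.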
# [20] = biological target: Nuclear receptor subfamily 1 group I member 2 (Rattus norvegicus) (UniProt Q9R1A7); assay: Rat pregnane X receptor (rPXR) activation by small molecules, qHTS assay (AID 1346983); conditions: rPXR luciferase reporter cells, One-Glo luminescence, 24 h; max activation: stronger effect = higher value; note: nearly all actives have a fitted effect of over 20% in size
# Outline: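 Cell-based rPXR activation assay: rPXR cells, 2,000 per well, rested 5hr at 37 C, then exposed to compounds in DMSO for 24 hr at 37 C. Luciferase activity read by One-Glo luminescence after 30 min at room temperature.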
# Nuclear receptor subfamily 1 group I member 2 (Homo sapiens), sequence (O75469 whole entry, looked up): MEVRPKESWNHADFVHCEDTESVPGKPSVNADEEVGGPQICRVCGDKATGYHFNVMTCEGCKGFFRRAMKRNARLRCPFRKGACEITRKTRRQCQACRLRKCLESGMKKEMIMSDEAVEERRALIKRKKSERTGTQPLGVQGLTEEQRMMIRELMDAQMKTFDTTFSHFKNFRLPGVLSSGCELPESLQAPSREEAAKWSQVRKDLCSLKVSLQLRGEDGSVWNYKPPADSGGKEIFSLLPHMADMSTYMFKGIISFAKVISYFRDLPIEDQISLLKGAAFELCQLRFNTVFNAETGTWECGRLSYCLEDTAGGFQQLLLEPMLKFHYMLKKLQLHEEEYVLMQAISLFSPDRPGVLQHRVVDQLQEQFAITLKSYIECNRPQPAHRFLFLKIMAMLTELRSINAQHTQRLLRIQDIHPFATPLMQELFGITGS
# Nuclear receptor subfamily 1 group I member 2 (Rattus norvegicus), sequence (Q9R1A7 whole entry, looked up): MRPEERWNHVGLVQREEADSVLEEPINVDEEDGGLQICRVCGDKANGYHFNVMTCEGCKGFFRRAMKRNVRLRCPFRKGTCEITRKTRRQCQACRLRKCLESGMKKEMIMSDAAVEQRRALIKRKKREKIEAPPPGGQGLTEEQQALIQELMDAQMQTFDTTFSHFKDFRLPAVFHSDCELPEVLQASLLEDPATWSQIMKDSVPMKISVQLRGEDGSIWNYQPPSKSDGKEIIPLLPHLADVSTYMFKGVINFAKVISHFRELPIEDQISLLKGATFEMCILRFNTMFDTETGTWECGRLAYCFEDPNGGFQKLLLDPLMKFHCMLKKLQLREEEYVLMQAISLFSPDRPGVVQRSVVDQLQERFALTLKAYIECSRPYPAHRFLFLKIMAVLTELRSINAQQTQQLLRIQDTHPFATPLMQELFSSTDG
# Progesterone receptor (Homo sapiens), sequence (P06401 whole entry, looked up): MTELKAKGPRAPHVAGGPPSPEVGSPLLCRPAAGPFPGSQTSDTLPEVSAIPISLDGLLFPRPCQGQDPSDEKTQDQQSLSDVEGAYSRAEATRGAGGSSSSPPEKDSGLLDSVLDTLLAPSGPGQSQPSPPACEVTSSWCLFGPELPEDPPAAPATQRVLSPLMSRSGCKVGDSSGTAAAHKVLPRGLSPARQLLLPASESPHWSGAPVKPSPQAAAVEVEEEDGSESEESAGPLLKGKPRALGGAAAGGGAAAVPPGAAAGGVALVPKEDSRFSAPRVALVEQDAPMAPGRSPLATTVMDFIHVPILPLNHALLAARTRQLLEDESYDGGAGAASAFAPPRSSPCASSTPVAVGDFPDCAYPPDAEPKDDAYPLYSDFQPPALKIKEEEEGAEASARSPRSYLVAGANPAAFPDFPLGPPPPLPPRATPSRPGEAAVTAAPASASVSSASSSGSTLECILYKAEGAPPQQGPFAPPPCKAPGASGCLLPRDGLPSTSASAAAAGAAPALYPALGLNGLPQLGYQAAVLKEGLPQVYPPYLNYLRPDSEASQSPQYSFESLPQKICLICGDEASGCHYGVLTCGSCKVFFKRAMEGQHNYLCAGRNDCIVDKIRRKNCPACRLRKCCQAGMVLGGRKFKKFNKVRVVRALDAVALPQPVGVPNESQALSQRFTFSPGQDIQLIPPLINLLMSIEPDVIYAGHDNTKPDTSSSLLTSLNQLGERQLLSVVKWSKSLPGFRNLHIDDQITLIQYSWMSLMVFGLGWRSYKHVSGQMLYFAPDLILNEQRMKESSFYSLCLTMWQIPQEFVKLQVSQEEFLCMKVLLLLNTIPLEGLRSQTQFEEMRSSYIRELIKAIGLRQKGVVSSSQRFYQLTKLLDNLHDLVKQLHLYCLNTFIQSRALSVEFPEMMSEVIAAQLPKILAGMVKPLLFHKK
# Cytochrome P450 2D6 (Homo sapiens), sequence (P10635 whole entry, looked up): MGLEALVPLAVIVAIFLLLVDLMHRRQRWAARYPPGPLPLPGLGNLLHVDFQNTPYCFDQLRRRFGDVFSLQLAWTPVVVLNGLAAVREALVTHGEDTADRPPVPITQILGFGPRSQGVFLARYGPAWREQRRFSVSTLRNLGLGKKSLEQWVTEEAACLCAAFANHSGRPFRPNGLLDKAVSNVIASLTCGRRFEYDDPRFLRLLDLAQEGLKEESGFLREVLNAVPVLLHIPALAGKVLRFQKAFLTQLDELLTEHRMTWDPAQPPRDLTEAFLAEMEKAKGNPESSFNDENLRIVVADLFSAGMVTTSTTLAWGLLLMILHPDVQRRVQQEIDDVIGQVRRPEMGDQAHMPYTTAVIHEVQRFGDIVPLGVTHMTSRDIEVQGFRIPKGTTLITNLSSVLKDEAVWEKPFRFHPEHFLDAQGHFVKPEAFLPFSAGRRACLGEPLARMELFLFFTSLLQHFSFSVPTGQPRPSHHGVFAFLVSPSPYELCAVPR
# Thyrotropin-releasing hormone receptor (Homo sapiens), sequence (P34981 whole entry, looked up): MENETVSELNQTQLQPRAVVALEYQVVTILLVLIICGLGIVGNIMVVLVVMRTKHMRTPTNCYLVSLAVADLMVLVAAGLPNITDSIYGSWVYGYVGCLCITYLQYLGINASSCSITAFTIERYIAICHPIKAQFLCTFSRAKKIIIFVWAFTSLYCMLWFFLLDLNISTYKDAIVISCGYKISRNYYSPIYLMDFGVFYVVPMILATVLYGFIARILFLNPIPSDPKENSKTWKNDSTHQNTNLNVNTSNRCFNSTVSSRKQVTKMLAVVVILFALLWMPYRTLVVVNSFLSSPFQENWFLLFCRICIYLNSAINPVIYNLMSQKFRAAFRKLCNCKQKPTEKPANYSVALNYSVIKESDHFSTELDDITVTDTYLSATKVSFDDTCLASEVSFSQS
SMILES,Potency [1],Potency [2],Potency [3],Potency [4],Potency [5],Potency [6],Potency [7],Potency [8],Potency [9],Potency [10],Potency [11],outcome [12],Potency [13],Potency [14],Potency [15],Potency [16],Potency [17],Potency [18],Potency [19],max activation [20]
CC(=O)O[C@]1(C(C)=O)CC[C@H]2[C@@H]3C=C(C)C4=CC(=O)CC[C@]4(C)[C@H]3CC[C@@]21C,inactive,0.0039 µM (active),inactive,inactive,inactive,68.6 µM (active),inactive,inactive,27.3 µM (active),inactive,inactive,–,–,–,–,–,–,–,–,–
CCC/C=C/C=O,inactive,inactive,inactive,inactive,inactive,inactive,inactive,–,inactive,–,–,inactive,inactive,inactive,–,–,–,–,–,–
CCCN1C=CN(C)C1,inactive,inactive,inactive,inactive,inactive,inactive,inactive,inactive,inactive,–,–,inactive,–,–,inactive,inactive,inactive,–,–,–
C=CCCCCCCCCCC,inactive,inactive,inactive,inactive,inactive,inactive,inactive,inactive,inactive,–,–,inactive,–,–,inactive,inactive,inactive,inactive,–,–
Cc1ccc(C(C)(C)C)c(O)c1,inactive,inactive,–,inactive,inactive,66.4 µM (active),inactive,inactive,inactive,–,–,inactive,inactive,inactive,inactive,–,–,inactive,inactive,–
NCCS(=O)(=O)O,25.3 µM (active) and inactive,inactive,inactive,inactive,inactive,28.4 µM (active) and inactive,inactive,inactive,–,–,–,inactive,–,–,inactive,inactive,inactive,–,–,–
C/C=C/C(=O)N(CC)c1ccccc1C,inactive,inactive,–,inactive,inactive,inactive,inactive,–,inactive,inactive,–,inactive,–,–,inactive,inactive,inactive,inactive,inactive,-1.94% (inactive)
CCC(=O)O[C@H]1[C@H](O[C@@H]2[C@@H](C)[C@H](O[C@H]3C[C@@](C)(OC)[C@@H](O)[C@H](C)O3)[C@@H](C)C(=O)O[C@H](CC)[C@@](C)(O)[C@H](O)[C@@H](C)C(=O)[C@H](C)C[C@@]2(C)O)O[C@H](C)C[C@@H]1N(C)C,32.2 µM (active) and inactive,inactive,inactive,inactive,inactive,inactive,inactive,–,9.07 µM (active) and inactive,–,–,inactive,–,–,–,36.1 µM (active) and inactive,inactive,–,14.4 µM (active) and inactive,–
CC1(C)OC(=O)NC1=O,inactive,inactive,inactive,inactive,inactive,inactive,inactive,inactive,–,–,–,inactive,–,–,inactive,–,inactive,inactive,–,–
O=C(O)c1cc(=O)[nH]c(=O)[nH]1,inactive,inactive,inactive,inactive,inactive,inactive,inactive,inactive,inactive,inactive,inactive,inactive,–,–,–,inactive,–,6.34 µM (active),–,-3.14% (inactive)
CCc1cccc2c3c([nH]c12)C(CC)(CC(=O)O)OCC3 (configuration not stated),inactive,inactive,inactive,inactive,inactive,inactive,inactive,inactive,inactive,inactive,inactive,inactive,–,–,inactive,inactive,inactive,20 µM (active) and inactive,–,1.85% (inactive)
CCCCCC=O,inactive,inactive,–,inactive,inactive,inactive,inactive,–,inactive,–,–,inactive,inactive,inactive,inactive,–,inactive,inactive,inactive,–
CCC(Cc1c(I)cc(I)c(N)c1I)C(=O)O (configuration not stated),inactive,inactive,–,inactive,inactive,inactive,inactive,inactive,52.8 µM (active),inactive,inactive,inactive,–,inactive,inactive,inactive,–,inactive,inactive,-1.5% (inactive)
O=C(O)COCCN1CCN(C(c2ccccc2)c2ccc(Cl)cc2)CC1 (configuration not stated),inactive,inactive,–,inactive,inactive,inactive,inactive,–,inactive,–,inactive,inactive,inactive,–,inactive,inactive,inactive,–,inactive,1.59% (inactive)
C=C[Si](OCCOC)(OCCOC)OCCOC,inactive,inactive,–,inactive,inactive,inactive,inactive,inactive,inactive,–,–,inactive,–,–,inactive,inactive,inactive,–,inactive,–
CC(=O)Oc1c(C)c(C)c2c(c1C)CC[C@@](C)(CCC[C@H](C)CCC[C@H](C)CCCC(C)C)O2,inactive,inactive,–,inactive,inactive,inactive,inactive,inactive,inactive,inactive,inactive,inactive,–,–,inactive,inactive,inactive,inactive,inactive,-0.642% (inactive) and -1.19% (inactive)
